Values joined by “and” are separate entries in the source; they are usually repeats but may differ in a detail not shown here. Identical values can stand only once. Compounds without any hit were thinned out: in the full panel of roughly 83,000, 20% have a hit.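 Plates (96-well) were seeded with cells, treated with compound at one concentration, and incubated for 48 hours before percent growth was determined.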 Active and inactive are the calls of the source.

One assay concerns HL-60(TB) leukemia. Put plainly: NCI-60 one-dose screen, 48 h (100 = growth as untreated, 0 = no growth, -100 = all killed). The conditions noted are these: 0.01 µM. As to the method: Growth inhibition of the HL-60(TB) human tumor cell line is measured as a screen for anti-cancer activity. Cells are grown in 96 well plates and exposed to the test compound for 48 hours. Compounds are tested at a single concentration, which is 10^-5 M for most compounds. The reported endpoint is percent growth (GI% or GIPRCNT), where numbers from 0 - 100% represent growth inhibition, and numbers from -100% - 0 represent cell death. For example, a value of 40 represents 60% growth inhibition. A value of 0 means no net growth occurred over the course of the experiment. A value of -40 indicates 40% of cells at the beginning of the experiment died by the end of the experiment. A value of -100 means all cells are dead at the end of the experiment.
NCI-60 Human Tumor Cell Lines Screen was performed using the standard one-dose NCI protocol, which is described in more detail at https://dtp.cancer.gov/discovery_development/nci-60/default.htm.
Compounds with GIPRCNT values below 10 were considered active. Activity score was based on GIPRCNT using the following formula: […]
Score is 0 for GIPRCNT values of 100 or above, 50 for GIPRCNT values of 0, and 100 for GIPRCNT values of -100.
`CC(=O)O[C@H]1C(=O)[C@@]2(C)[C@H]([C@H](OC(=O)c3ccccc3)[C@]3(O)C[C@H](OC(=O)[C@H](O)[C@@H](NC(=O)c4ccccc4)c4ccccc4)C(C)=C1C3(C)C)[C@]1(OC(C)=O)CO[C@@H]1C[C@@H]2O`: the growth is -8.36% (active).

The assay is the same for the next values; noted with them: 2.5 µM.
Regarding `CC(=O)O[C@H]1C(=O)[C@@]2(C)[C@H]([C@H](OC(=O)c3ccccc3)[C@]3(O)C[C@H](OC(=O)[C@H](O)[C@@H](NC(=O)c4ccccc4)c4ccccc4)C(C)=C1C3(C)C)[C@]1(OC(C)=O)CO[C@@H]1C[C@@H]2O`, the growth is -43.6% (active).

The assay is the same for the next values; noted with them: 5 µM.
Regarding `CC(=O)O[C@H]1C(=O)[C@@]2(C)[C@H]([C@H](OC(=O)c3ccccc3)[C@]3(O)C[C@H](OC(=O)[C@H](O)[C@@H](NC(=O)c4ccccc4)c4ccccc4)C(C)=C1C3(C)C)[C@]1(OC(C)=O)CO[C@@H]1C[C@@H]2O`, the growth was -42.4% (active).

The same assay, now with this note: 10 µM.
For the molecule `CC(=O)O[C@H]1C(=O)[C@@]2(C)[C@H]([C@H](OC(=O)c3ccccc3)[C@]3(O)C[C@H](OC(=O)[C@H](O)[C@@H](NC(=O)c4ccccc4)c4ccccc4)C(C)=C1C3(C)C)[C@]1(OC(C)=O)CO[C@@H]1C[C@@H]2O`, the growth was -12.3% (active) and -35.8% (active).

The same assay, now with this note: 10 µM unless noted.
Regarding `CCCCCc1cc[n+](CC(=O)c2ccccc2)cc1`, the growth is 91% (inactive) and 99.9% (inactive). The same measure, in the same setting: in the case of `CC(=O)Nc1ccc(Sc2ccc(NC(C)=O)cc2)cc1` it was 73.1% (inactive); in that of `Cn1cc([C@@H]2Nc3ccc4[nH]ncc4c3[C@H]3[C@H]4CCC(C4)[C@H]32)c(C(F)(F)F)n1`, 7.12% (active); in that of `O=S(=O)(Nc1cc(Br)c(O)c2ccccc12)c1ccc(F)cc1`, -26.9% (active). Same read-out and setting: for `O=C1/C(=C/c2ccccc2[N+](=O)[O-])Oc2ccc(O)c(O)c21` the value was 4.39% (active). The same measure, in the same setting: in the case of `COc1ccc2nc3cc(Cl)ccc3c(N)c2c1` it was -71.6% (active). Regarding `OCCOc1c(Cl)cc(Cl)cc1Cl`, the growth was 118% (inactive). The same measure, in the same setting: for `CCCCCCCC[Si](OCC)(OCC)OCC` the value was 94.3% (inactive); for `COc1ccc(-c2ncnc3c2ncn3C/C=C/CCl)cc1`, 65% (inactive) and 79.4% (inactive). Same read-out and setting: in the case of `CCc1n(Cc2ccc3ccccc3c2)cc[n+]1Cc1ccc2ccccc2c1` it was -54% (active); in that of `C/C(=C\c1ccccc1)c1ccccn1`, 70.9% (inactive); in that of `COC(=O)CC[C@@H]1O[C@@H](c2cccc(C(F)(F)F)c2)[C@@H](O)[C@H]1O`, 105% (inactive).

As to `COc1cc(Cn2c(-c3nonc3N)nc3ccccc32)ccc1C`, the growth was -3.72% (active).

For the molecule `N#Cc1c(-c2ccccc2)cc(-c2ccccc2)n(CCCCCC(=O)Nc2ccccc2N)c1=O`, the growth is 2.68% (active).

Regarding `CCOC(C)(c1ccc(Cl)cc1)C1CCNCC1` (stereo not given), the growth is 86.1% (inactive).

`COc1ccc2cc(/C=C3\N=C(c4cc(OC)c(OC)c(OC)c4)OC3=O)c(OC)nc2c1`: the growth is 95.3% (inactive).

For the molecule `COc1cc2c(cc1OCCCCC(=O)Nc1ccc(-c3nc4ccccc4s3)cc1)N=C[C@@H]1CCCN1C2=O`, the growth was -47.2% (active). On to `O=C(O)c1c2c(nc3ccccc13)Cc1ccccc1-2`, for which the growth was 92.8% (inactive) and 112% (inactive). `COc1cc(OC)c(/C=C/C(=O)c2c(OC)cc(OC)cc2OC)c(OC)c1`: the growth was -25.1% (active). The same measure, in the same setting: for `COc1cc(-c2nn(-c3ccc(NC(=O)c4ccc(Cl)c(C(F)(F)F)c4)cc3)cc2-c2ccncc2)ccc1Cl` the value was 12% (inactive); for `CC(=O)OC1Oc2ccccc2-c2oc(=O)c(-c3cc(=O)oc4cc(O)ccc34)cc21` (stereo not given), 47% (inactive); for `COc1ccc2c(c1)[n+]([O-])c(C(=O)/C=C/C=C(\Cl)c1cc(OC)c(OC)c(OC)c1)c(C)[n+]2[O-]`, 107% (inactive). For `O=c1oc2ccccc2cc1C1=NN=C(SCc2ccccc2)SC1`, the growth is 102% (inactive). Turning to `COc1cccc(-c2nn(-c3ccccc3)cc2-c2ccnc(NCCNS(=O)(=O)c3cccc(F)c3)c2)c1`, the growth is 5.83% (active). On the same count and under the same terms, for `CC(C)Cc1ccc(C(C)C(=O)NCc2ccc(Cn3c(=O)sn(CCCI)c3=O)cc2)cc1` (stereo not given) the value was 74.9% (inactive) and -41.5% (active). Consider `CC1(C)CCC(S(=O)(=O)c2ccc3c(c2)/C(=N\O)c2cc(S(=O)(=O)N4CCC(O)(c5cccc(C(F)(F)F)c5)CC4)ccc2-3)CC1`, for which the growth was -67.5% (active). The same measure, in the same setting: in the case of `Nc1ncnc2c1ncn2C1OC(CO)C(O)C1O` (stereo not given) it was 65.5% (inactive) and 84.5% (inactive) and 105% (inactive). The same measure, in the same setting: in the case of `OCCOCCN(Cc1ccccn1)Cc1cc(I)cc(I)c1O` it was 63.3% (inactive); in that of `c1ccc(CNc2c3ccccc3nc3ccccc23)cc1`, 43.8% (inactive).

Turning to `CCC(=C(c1ccc(OCCN2CCCCC2)cc1)c1ccc(OCCN2CCCCC2)cc1)c1ccc(Cl)cc1`, the growth was -62.4% (active). The same measure, in the same setting: in the case of `O=C(Nc1ccc(-n2cc(-c3ccncc3)c(-c3ccc(Cl)c(O)c3)n2)cc1)c1cc(C(F)(F)F)cc(C(F)(F)F)c1` it was 52.6% (inactive). With `CCCCCCOc1ccc(/C=N/Nc2cc(C)nc3ccc(Br)cc23)cc1`, the growth is -13.7% (active). Same read-out and setting: for `COC(=O)/C=C/c1cc(OC(C)=O)c2c(c1)[C@@H](C(=O)OC)[C@H](c1ccc(OC(C)=O)c(OC(C)=O)c1)O2` the value was -42.8% (active); for `CCN1/C(=C\c2cc[n+](CC)c3ccccc23)C=Cc2ccccc21`, 5.97% (active). On the same count and under the same terms, in the case of `COc1ccc(-c2nn(-c3cccc(Cl)c3)cc2C=C(C#N)C#N)cc1` it was -36.7% (active).

On to `O=C(Nc1cccc(Cl)c1)c1cc2ccccc2cc1O`, for which the growth is 5.85% (active) and -13.6% (active).

The record behind these values is PubChem BioAssay (NCI).
